Compounds without any hit were thinned out: in the full panel of roughly 79,000, 15% have a hit. Active and inactive are the calls of the source. No stated cut-off is given here; in the data, active means growth inhibition above about 70%; inactive means the rest.
Assays:
[1] = NCI Yeast Anticancer Drug Screen. Data for the rad52 strain (AID 147);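 further: 0% = growth of vehicle-treated control cultures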; details: S. cerevisiae rad52 mutant growth inhibition, active compounds read high
Procedure, shortened: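 Yeast strain carrying a DNA damage repair alteration was exposed to test compounds. Growth inhibition was measured relative to vehicle-treated controls.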

[2] = NCI Yeast Anticancer Drug Screen. Data for the wt1 strain (AID 149);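 further: 0% = growth of vehicle-treated wt1 cultures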; details: S. cerevisiae wt1 strain (SPY 50644) growth inhibition, active compounds read high
Procedure, shortened: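 Measured: growth of wt1 yeast under compound versus vehicle treatment, reported as inhibition.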

[3] = NCI Yeast Anticancer Drug Screen. Data for the rad50EPP+ strain (AID 151);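 further: 0% = growth of vehicle-treated control cultures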; details: S. cerevisiae rad50 mutant strain, active compounds read high
Procedure, shortened: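 Yeast strain carrying rad50 alteration (rad50EPP+) exposed to compounds; growth inhibition measured relative to vehicle-treated controls.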

[4] = NCI Yeast Anticancer Drug Screen. Data for the mgt1 strain (AID 153); details: S. cerevisiae mgt1 mutant growth inhibition, active compounds read high
Procedure, shortened: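 Yeast mgt1 strain (DNA repair/cell-cycle alteration panel) exposed to compounds; growth inhibition measured relative to vehicle-treated controls.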

[5] = NCI Yeast Anticancer Drug Screen. Data for the rad50 strain (AID 155);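 further: 0% = growth of vehicle-only cultures of the same strain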; details: S. cerevisiae rad50 strain growth inhibition, active compounds read high
Procedure, shortened: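 Growth of the mutant yeast was measured after compound exposure and referenced to vehicle-treated cultures.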

[6] = NCI Yeast Anticancer Drug Screen. Data for the mec2-1 strain (AID 157); details: S. cerevisiae mec2-1 strain, active compounds read high
Procedure, shortened: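 mec2-1 yeast strain, carrying an alteration in DNA damage repair or cell cycle control, was exposed to compounds; growth inhibition was measured relative to vehicle-treated controls.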

[7] = NCI Yeast Anticancer Drug Screen. Data for the rad14 strain (AID 159);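 further: 0% = growth of vehicle-treated control cultures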; details: S. cerevisiae rad14 strain growth inhibition, active compounds read high
Procedure, shortened: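 Here, inhibition of yeast growth was measured after compound exposure, using a strain with a genetic defect in DNA damage repair and vehicle-treated cultures as the reference.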

[8] = NCI Yeast Anticancer Drug Screen. Data for the sgs1 mgt1 strain (AID 161);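 further: 0% = growth of cultures given vehicle only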; details: S. cerevisiae sgs1 mgt1 strain, active compounds read high
Procedure, shortened: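 Percent growth inhibition was derived by comparing compound-exposed mutant yeast with vehicle-exposed cultures. The strain carries alterations in DNA damage repair.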

[9] = NCI Yeast Anticancer Drug Screen. Data for the CLN2oe strain (AID 163);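 further: 0% = growth of vehicle-only control cultures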; details: S. cerevisiae CLN2oe strain, active compounds read high
Procedure, shortened: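 Yeast cells carrying a defined cell-cycle control alteration were exposed to test compounds. Growth inhibition was scored against vehicle-treated control cultures.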

[10] = NCI Yeast Anticancer Drug Screen. Data for the cln2 rad14 strain (AID 165);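 further: 0% = growth equal to vehicle treated cultures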; details: S. cerevisiae cln2 rad14 strain, active compounds read high
Procedure, shortened: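 Yeast carrying cln2 and rad14 alterations (cell cycle control and DNA damage repair) were exposed to compounds. Growth inhibition was measured against vehicle-treated controls.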

[11] = NCI Yeast Anticancer Drug Screen. Data for the bub3 strain (AID 167); details: S. cerevisiae bub3 mutant strain, active compounds read high
Procedure, shortened: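 Whole-cell yeast assay. The mutant strain was incubated with compounds, and growth inhibition was determined by comparison with vehicle-treated cells.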

[12] = NCI Yeast Anticancer Drug Screen. Data for the wt2 strain (AID 169);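 further: 0% = growth of vehicle-treated yeast cultures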; details: S. cerevisiae wt2 strain growth inhibition, active compounds read high
Procedure, shortened: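 Yeast cells were exposed to test compounds, and growth inhibition was measured relative to vehicle-treated controls.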

[13] = NCI Yeast Anticancer Drug Screen. Data for the mlh1 strain (AID 171);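 further: 0% = growth of vehicle-treated control cultures of the same strain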; details: S. cerevisiae mlh1 strain growth inhibition, active compounds read high
Procedure, shortened: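 Yeast carrying a defined genetic alteration in DNA damage repair or cell cycle control were exposed to test compounds. Growth inhibition was measured relative to vehicle-treated controls.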

[14] = NCI Yeast Anticancer Drug Screen. Data for the sgs1 strain (AID 173);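 further: 0% = growth of vehicle-only control cultures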; details: S. cerevisiae sgs1 mutant, active compounds read high
Procedure, shortened: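 Yeast mutant strains carrying defined defects in DNA damage repair or cell cycle control were exposed to test compounds. Growth inhibition was scored against vehicle-treated controls.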

[15] = NCI Yeast Anticancer Drug Screen. Data for the mlh1 rad18 strain (AID 175); details: S. cerevisiae mlh1 rad18 strain growth inhibition, active compounds read high
Procedure, shortened: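 Growth inhibition of the yeast strain was measured after compound exposure and expressed relative to vehicle-treated controls. The strain carries defined defects in DNA damage repair.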

[16] = NCI Yeast Anticancer Drug Screen. Data for the rad18 strain (AID 177); details: S. cerevisiae rad18 mutant growth inhibition, active compounds read high
Procedure, shortened: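 Yeast carrying a defined DNA damage repair alteration were exposed to compounds. Growth inhibition was expressed relative to vehicle-treated controls.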

[17] = at 5.0 µM (retest, dose inferred, filed as 0.5)
[18] = at 50.0 µM (retest, dose inferred, filed as 5.0)

Measured: growth inhibition

CC(=O)OC1CCC2(C)C(=CCC3C4CCC5(OC6CC(C)CN(C(C)=O)C6C5C)C(C)=C4C(=O)C32)C1 (stereo unspecified)
inactive: [1]; at 1.2 µM 18% | [1]; at 3.7 µM 12% | [1]; at 11.0 µM 57% | [2]; at 1.2 µM 2% | [2]; at 3.7 µM 2% | [2]; at 11.0 µM 28% | [3]; at 1.2 µM -39% | [3]; at 3.7 µM -28% | [3]; at 11.0 µM -7% | [3]; at 33.0 µM 6% | [3]; at 100.0 µM -1% | [4]; at 1.2 µM -26% | [4]; at 3.7 µM -30% | [4]; at 11.0 µM 61% | [5]; at 1.2 µM -49% | [5]; at 3.7 µM -31% | [5]; [17] 0% | [5]; at 11.0 µM 61% | [6]; at 1.2 µM -32% | [6]; at 3.7 µM -32% | [6]; [17] -9% | [6]; at 11.0 µM 3% | [6]; at 50.0 µM 68.4% | [7]; at 1.2 µM -30% | [7]; at 3.7 µM -17% | [7]; at 11.0 µM 50% | [8]; [17] 7% | [8]; at 50.0 µM 69.4% | [9]; at 1.2 µM 1% | [9]; at 3.7 µM -12% | [9]; at 11.0 µM 41% | [10]; [17] 17% | [11]; at 1.2 µM -2% | [11]; at 3.7 µM -23% | [11]; [17] 32% | [11]; at 11.0 µM 24% | [12]; at 1.2 µM -9% | [12]; at 3.7 µM -4% | [12]; at 11.0 µM 53% | [12]; at 100.0 µM 59% | [13]; at 1.2 µM -17% | [13]; at 3.7 µM -21% | [13]; at 11.0 µM 51% | [14]; at 1.2 µM -10% | [14]; at 3.7 µM -9% | [14]; at 11.0 µM 54% | [15]; [17] -10% | [16]; at 1.2 µM -1% | [16]; at 3.7 µM 15%
active: [1]; at 33.0 µM 97% | [1]; at 100.0 µM 96% | [2]; at 33.0 µM 97% | [2]; at 100.0 µM 94% | [4]; at 33.0 µM 97% | [4]; at 100.0 µM 96% | [5]; at 33.0 µM 94% | [5]; [18] 96% | [5]; at 50.0 µM 83.2% | [5]; at 100.0 µM 95% | [6]; at 33.0 µM 96% | [6]; [18] 98% | [6]; at 100.0 µM 89% | [7]; at 33.0 µM 96% | [7]; at 100.0 µM 89% | [8]; [18] 96% | [9]; at 33.0 µM 98% | [9]; at 100.0 µM 92% | [10]; [18] 98% | [10]; at 50.0 µM 84.2% | [11]; at 33.0 µM 96% | [11]; [18] 98% | [11]; at 50.0 µM 81.2% | [11]; at 100.0 µM 95% | [12]; at 33.0 µM 97% | [13]; at 33.0 µM 96% | [13]; at 100.0 µM 90% | [14]; at 33.0 µM 96% | [14]; at 100.0 µM 93% | [15]; [18] 98% | [15]; at 50.0 µM 76.8% | [16]; at 11.0 µM 75% | [16]; at 33.0 µM 96% | [16]; at 100.0 µM 95%

CN=C(N)N/N=C/c1ccc2c(c1)Cc1ccccc1-2
active: [1]; at 100.0 µM 94% | [3]; at 100.0 µM 97% | [4]; at 100.0 µM 92% | [5]; at 50.0 µM 72.8% | [5]; at 100.0 µM 92% | [6]; [18] 92% | [7]; at 100.0 µM 88% | [8]; [18] 83% | [9]; at 100.0 µM 80% | [11]; [18] 100% | [11]; at 100.0 µM 73% | [12]; at 100.0 µM 98% | [13]; at 100.0 µM 91% | [14]; at 100.0 µM 93% | [15]; [18] 85% | [15]; at 50.0 µM 81.2% | [16]; at 100.0 µM 90%
inactive: [1]; at 1.2 µM 6% | [1]; at 3.7 µM 19% | [1]; at 11.0 µM 20% | [1]; at 33.0 µM 31% | [2]; at 1.2 µM 0% | [2]; at 3.7 µM 17% | [2]; at 11.0 µM 4% | [2]; at 33.0 µM 8% | [2]; at 100.0 µM 44% | [3]; at 1.2 µM -6% | [3]; at 3.7 µM 12% | [3]; at 11.0 µM 23% | [3]; at 33.0 µM 32% | [4]; at 1.2 µM -11% | [4]; at 3.7 µM -2% | [4]; at 11.0 µM 1% | [4]; at 33.0 µM 14% | [5]; at 1.2 µM -7% | [5]; at 3.7 µM -9% | [5]; [17] 10% | [5]; at 11.0 µM -12% | [5]; at 33.0 µM -2% | [5]; [18] 64% | [6]; at 1.2 µM 9% | [6]; at 3.7 µM -4% | [6]; [17] 6% | [6]; at 11.0 µM -5% | [6]; at 33.0 µM -13% | [6]; at 50.0 µM 23.1% | [6]; at 100.0 µM 60% | [7]; at 1.2 µM -1% | [7]; at 3.7 µM -14% | [7]; at 11.0 µM -21% | [7]; at 33.0 µM -16% | [8]; [17] 24% | [8]; at 50.0 µM 30.2% | [9]; at 1.2 µM -90% | [9]; at 3.7 µM -34% | [9]; at 11.0 µM -16% | [9]; at 33.0 µM -5% | [10]; [17] -5% | [10]; [18] 27% | [10]; at 50.0 µM 19.8% | [11]; at 1.2 µM -15% | [11]; at 3.7 µM -4% | [11]; [17] 30% | [11]; at 11.0 µM -8% | [11]; at 33.0 µM 3% | [11]; at 50.0 µM 22.4% | [12]; at 1.2 µM -44% | [12]; at 3.7 µM -17% | [12]; at 11.0 µM -15% | [12]; at 33.0 µM 34% | [13]; at 1.2 µM -24% | [13]; at 3.7 µM -18% | [13]; at 11.0 µM -17% | [13]; at 33.0 µM -10% | [14]; at 1.2 µM 12% | [14]; at 3.7 µM 35% | [14]; at 11.0 µM 50% | [14]; at 33.0 µM 58% | [15]; [17] 42% | [16]; at 1.2 µM -5% | [16]; at 3.7 µM -15% | [16]; at 11.0 µM -12% | [16]; at 33.0 µM 1%

Source: PubChem BioAssay (NCI)
